Data on 26 molecules can be found in PubChem BioAssay (NCI).

Molecules are shown by their SMILES. About 83,000 compounds went through this panel and 20% of them were active in at least one assay; those are over-represented in the sample as a whole.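 Testing used 96-well plates and a 48-hour single-concentration exposure. Example: -40 means 40% of the starting cells died.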 Values without a mark were called inactive. The source made the active and inactive calls. The calls were made as follows: active = growth percent below 10; inactive = the rest.

What all share (experiment): NCI-60 one-dose screen, 48 h (100 = growth as untreated, 0 = no growth, -100 = all killed)
What all share (conditions): 10 µM unless noted

Assay [1] has as its system NCI-H23 lung.
Assay [2] has as its system NCI-H226 lung.
The test system of assay [3] is NCI-H322M lung.
Assay [4] relates to HOP-62 NSCLC.
Assay [5] deals with NCI-H460 lung.
The subject of assay [6] is HOP-92 NSCLC.
Assay [7] has as its system NCI-H522 lung.
The test system of assay [8] is A549/ATCC NSCLC.
For assay [9], the system named is 786-0 renal.
The subject of assay [10] is COLO 205 colon.

For `N=C(N)c1ccc(-c2ccc(-c3cc(Cl)cc(Cl)c3)s2)nc1`, the growth in assay [1] was 75.5%; in assay [2], 93.7%; in assay [3], 52.8%; in [4], 86.5%; in assay [5] it was -60.3% (active); in [6], 87.8%. Besides, the growth in [7] was 34.1%; in assay [8], 0.133% (active); in [9], 79.6%; in assay [10], -38.4% (active).

As for `COc1cccc(/C=C/C(=O)c2cc3c(N)c(C(=O)Nc4cccc5ccccc45)sc3nc2C)c1`, the growth in assay [1] was 28.4%; in [2] it was 36.4%; in [3], 41.1%; in [4], 25%; in assay [5], -0.349% (active); in assay [6], 68.8%. Moreover, the growth in assay [7] is 12%; in [8] it was 20.3%; in assay [9], 3.42% (active); in assay [10] it was 33.9%.

For `CC(=O)OC(c1ccccc1)C1CCOC1=O` (stereo not given), the growth in [1] was 93.8%; in assay [2], 93.6%; in assay [3], 106%; in assay [4], 99.2%; in [5] it was 109%; in assay [6], 93.2%. Moreover, the growth in assay [7] is 78.1%; in assay [8], 99%; in [9], 94.8%; in assay [10], 170%.

Regarding `CSC(SC)=C(C#N)c1nc2ccccc2s1`, the growth is 58.3% in assay [1]; 59% in assay [2]; 79.4% in [3]; 72.5% in [4]; 57.7% in assay [5]; -12.8% (active) in [6]. Moreover, the growth is 6.27% (active) in [7], 74.8% in assay [8], 61.8% in assay [9] and 112% in [10].

For `CN1C(=O)/C(=C/c2ccc(C(=O)Nc3ncc(Cc4cccc(Cl)c4)s3)cc2)SC1=S`, the growth is 59.5% in assay [1]; 64.5% in [2]; 76.2% in assay [3]; 62.9% in assay [4]; 20.3% in [5]; 71.9% in assay [6]. Moreover, the growth in assay [7] is 57.5%; in assay [8], 56%; in assay [9], 63.4%; in assay [10], 57.8%.

On to `C/C(=N\O)c1ccc(NC(=O)CSc2nnc(-c3cc(-c4ccc(S(C)(=O)=O)cc4)nc4ccccc34)n2-c2ccccc2)cc1`, for which the growth in assay [1] is 99.2%; in assay [2] it was 90.3%; in assay [3] it was 91.7%; in assay [4], 98.7%; in assay [5], 90.4%; in assay [6], 80.7%. Further, the growth is 82.2% in [7], 81.3% in [8], 93.9% in assay [9] and 102% in assay [10].

As to `Cc1ccc(C(=O)Nc2cccc(C#Cc3cccc4[nH]nc(N)c34)c2)cc1C(F)(F)F`, the growth in assay [1] was 51.8%; in assay [2], 55.8%; in assay [3], 79.2%; in assay [4] it was 58.7%; in assay [5], 75.6%; in assay [6], 63.8%. In addition, the growth is 60.2% in [7], 67.5% in [8], 62.6% in assay [9] and 40.2% in assay [10].

With `CC1=C(C(=O)Nc2ccccc2)C(c2ccc3c(c2)OCO3)NC(=S)N1` (stereo not given), the growth is 97.9% in assay [1]; 96.7% in assay [2]; 107% in assay [3]; 121% in assay [4]; 113% in assay [5]; 112% in [6]. Besides, the growth is 87.9% in [7], 108% in [8], 101% in [9] and 117% in [10].

As for `CCN(CC)c1ccc(CNc2cc(C)nc3ccccc23)cc1`, the growth in [1] was 26.9%; in assay [2], 56.2%; in assay [3], 80.3%; in assay [4], 77.1%; in [5], 58.2%; in assay [6] it was 49.6%. Besides, the growth is 53.5% in [7], 72.7% in assay [8], 79.1% in [9] and 1.94% (active) in assay [10].

Consider `COc1ccc2c(c1)c(-c1nc(-c3c[nH]c4ncccc34)cs1)cn2CCO`, for which the growth was 62.5% in assay [1]; 36.5% in assay [2]; 47.6% in [3]; 53.7% in assay [4]; 46.3% in assay [5]; 48.6% in assay [6]. Moreover, the growth was 36.8% in [7], 66.9% in assay [8], 59.5% in assay [9] and 56.9% in assay [10].

Regarding `NS(=O)(=O)c1ccc(-c2cc(-c3nnc(SCC(=O)Nc4ccc(C(=O)/C=C/c5ccc(Cl)cc5)cc4)n3-c3ccccc3)c3ccccc3n2)cc1`, the growth is 102% in assay [1]; 96.6% in [2]; 89.3% in assay [3]; 100% in assay [4]; 97.7% in assay [5]; 93.1% in assay [6]. The growth in assay [7] is 89.9%; in [8], 95%; in [9] it was 73.4%; in assay [10] it was 103%.

Turning to `Cc1ccc(CNc2ccc3nc(CCC(C)C)[nH]c3c2)cc1`, the growth in assay [1] is 94.2%; in assay [2] it was 89.8%; in [3], 100%; in assay [4], 99.6%; in assay [5] it was 106%; in assay [6], 56.7%. In addition, the growth in assay [7] is 84.2%; in [8], 97.6%; in assay [9], 84%; in assay [10] it was 102%.

In the case of `O=C1/C(=C/c2ccc(O)c(O)c2)COc2ccc(-c3ccccc3)cc21`, the growth in assay [1] is 35.8%; in assay [2], 36.2%; in assay [3], 54.8%; in assay [4] it was 77.5%; in assay [5], 13.7%; in assay [6], 1.73% (active). Also, the growth in assay [7] is -67.2% (active); in assay [8], 31.8%; in assay [9], 24.8%; in [10], 5.4% (active).

Regarding `COC1=C(C)C(=O)N2[C@@H]1[C@H](c1ccccc1)OC21C=CC(=O)C=C1`, the growth in assay [1] was 3.23% (active); in assay [2] it was -25.9% (active); in [3], 81.8%; in [4] it was 28.7%; in assay [5] it was 89.4%; in assay [6], -11.7% (active). In addition, the growth was -69.3% (active) in assay [7], 82.3% in assay [8], -48.9% (active) in assay [9] and -34.6% (active) in assay [10].

In the case of `O=C(Oc1ccc(CCl)cc1)c1ccccc1`, the growth in [1] was -72.6% (active); in assay [2], -97.8% (active); in assay [3], -91.4% (active); in [4] it was -79.2% (active); in assay [5] it was -47.5% (active); in [6], -89.7% (active). The growth in [7] is -65.7% (active); in [8], -68.7% (active); in assay [9] it was -92.5% (active); in assay [10], -72.9% (active).

Turning to `S=C(c1ccc2c(c1)OCO2)N1CCN(c2cccc(Cl)c2)CC1`, the growth in assay [1] is 35%; in assay [2] it was 34.2%; in assay [3] it was 57.3%; in assay [4], 37.5%; in [5] it was 6.73% (active); in assay [6], 63.9%. Moreover, the growth in [7] was 2.22% (active); in [8], 35.9%; in assay [9] it was 37.8%; in [10], 25.4%.

`COc1ccc(-c2nn(-c3ccccc3)cc2/C=C/C(=O)NNC(=O)Nc2ccc(C)cc2)cc1`: the growth in assay [1] is 102%; in assay [2], 97.2%; in [3], 99.6%; in [4] it was 102%; in assay [5] it was 102%; in [6] it was 102%. For the same molecule, the growth in assay [7] is 89.4%; in assay [8], 94.8%; in assay [9] it was 101%; in assay [10], 103%.

`COc1ccc(C(O)c2cc3c(N)c(C(=O)Nc4cccc(Cl)c4C)sc3nc2C)cc1` (stereo not given): the growth is 25.5% in assay [1]; 54.5% in [2]; 39.4% in assay [3]; 16.2% in assay [4]; -6.01% (active) in [5]; 16.2% in assay [6]. Moreover, the growth in assay [7] is -34.9% (active); in assay [8] it was 10.5%; in assay [9] it was 22.2%; in assay [10] it was -23% (active).

In the case of `C=C(C)[C@@H]1CC[C@]2(C(N)=O)CC[C@]3(C)[C@H](CC[C@@H]4[C@@]5(C)CC[C@H](OCCC#N)C(C)(C)[C@@H]5CC[C@]43C)[C@@H]12`, the growth is 91.3% in [1]; 84.1% in assay [2]; 73.3% in assay [3]; 95% in assay [4]; 79% in assay [5]; 78.1% in assay [6]. In addition, the growth in assay [7] was 77.5%; in assay [8] it was 74.6%; in assay [9], 94.8%; in assay [10], 86.1%.

In the case of `CCN1C(=O)N(CC)C2C1NN=c1s/c(=C3\C(=O)N(CC(C)C)c4ccccc43)c(=O)n12` (stereo not given), the growth in assay [1] was 31.1%; in assay [2], 61.5%; in assay [3], 58.1%; in assay [4] it was 45.6%; in [5], 5.36% (active); in assay [6], 66.3%. In addition, the growth in assay [7] was -2.72% (active); in assay [8], 21.6%; in assay [9] it was 37.2%; in [10], 17.6%.

Consider `CC1(C)N=C(N)N=C(N)N1c1ccc(CCCCc2ccccc2)c(Cl)c1`, for which the growth in assay [1] is 6.38% (active); in [2], 34.7%; in assay [3], 31.6%; in assay [4] it was 21.7%; in assay [5], 4.96% (active); in [6], 19.3%. The growth in assay [7] was -6.62% (active); in [8], 15.9%; in assay [9], 16.3%; in [10] it was -75.8% (active).

Regarding `O=C(Nc1ncccc1OCc1ccccc1)NC1CCCCCC1`, the growth in [1] is 89.8%; in assay [2], 73.8%; in [3] it was 88.2%; in assay [4], 102%; in [5], 93.5%; in assay [6], 68.4%. Also, the growth is 72.6% in [7], 97.8% in assay [8], 89.6% in assay [9] and 103% in assay [10].

Regarding `COc1ccc(/C=C(/c2ccccc2)[N+](=O)[O-])c(OC)c1`, the growth was 21.1% in assay [1]; 59.9% in [2]; 46.1% in assay [3]; 4.17% (active) in [4]; 2.72% (active) in assay [5]; -25.4% (active) in assay [6]. The growth is -13.2% (active) in [7], 7.88% (active) in assay [8], -66.1% (active) in [9] and -26.9% (active) in assay [10].

For `O=C(Nc1cc(Cl)ccc1O)c1cccc(Nc2ccnc(C(F)(F)F)c2)c1`, the growth in assay [1] was 11.6%; in assay [2], 54.2%; in [3], 59.1%; in assay [4], 64.8%; in assay [5], 30.5%; in assay [6], 53.6%. The growth in [7] is 30.6%; in [8] it was 37.1%; in assay [9], 49.3%; in assay [10], 90.9%.

In the case of `C#CCNC(=O)[C@]1(C)CCC[C@@]2(C)[C@H]1CC=C1C=C(C(C)C)CC[C@@H]12`, the growth in [1] is 100%; in assay [2], 97.6%; in assay [3], 100%; in assay [4] it was 98.7%; in [5], 106%; in [6], 109%. Moreover, the growth was 96.2% in [7], 97.6% in [8], 96.8% in [9] and 115% in [10].

As to `CCOC(=O)c1cc(C(=O)c2cc(OC)c(OC)c(OC)c2)n2ccccc12`, the growth in assay [1] is 38.9%; in [2], 34.5%; in assay [3], 49.7%; in [4] it was 28.3%; in [5], 14.2%; in assay [6], 54.1%. The growth in assay [7] is 26%; in assay [8], 25.7%; in assay [9], 35.5%; in [10] it was -31.8% (active).
